This is a sample that favours compounds with a hit; in the whole collection about 21% have one here.
Cycloheximide cs: counter-screen for Shiga toxin inhibitors: cycloheximide protein synthesis inhibition. cell reporter, cycloheximide protein synthesis inhibition counterscreen. max response, %. 12% of 300,000 active; in the data active = max response mostly above about 13%, no sharp cut-off; inactive = mostly below about 14%; note: read at 38.3 µM for the half of the compounds with a filed dose; 0% is about no effect
Pf growth 96h: P. falciparum growth inhibition at 96 hour, primary screen for plastid delayed-death inhibitors. 6.9% of 320,000 active. P. falciparum luciferase reporter growth, 96 h. Potency, µM (top dose mostly 28.7 µM), for inactives: top-dose activity change, negative = inhibition, usual class: inhibitors; note: potency is the fitted concentration of half-maximal effect; % is set by controls: 0 for no effect and ±100 for the full control effect
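Parasite growth measured via integrated firefly luciferase reporter in P. falciparum. Infected erythrocytes at 2% hematocrit, 0.05% parasitemia final were treated 96 hours at 37 C under 5% CO2, and luminescence was read.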
Shiga toxin inh: Shiga toxin inhibition; Vero cells, Shiga toxin protein synthesis inhibition reporter; inhibition, % at 38.7 µM; 9.2% of 290,000 active; AID 2315; in the data active = inhibition mostly above about 28%, no sharp cut-off; inactive = mostly below about 43%; note: 0% is about no effect
Sm TGR inh: blocks Schistosoma mansoni thioredoxin glutathione reductase; Q962Y6; AID 485364; Potency, µM (highest dose often 114 µM), for the others: at the highest dose activity change, negative = inhibition, usual class: inhibitors; purified TGR, DTNB reduction, TNB absorbance 405 nm; 3% of 360,000 active; note: potency is the fitted concentration of half-maximal effect; % is set by controls: 0 for no effect and ±100 for the full control effect; nearly all actives have a fitted effect of over 60% in size
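TGR 20 nM + NADPH 100 uM (dispensed conc.), cpd preinc 15 min RT; start with NADPH (500 uM addition) then DTNB (15 mM addition). Kinetic TNB absorbance, 405 nm filter. Four-parameter Hill fit across titration.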
NS1 inh: inhibitors of influenza NS1 protein function; Potency, µM (top dose mostly 46.1 µM), without a hit: top-dose activity, positive = more growth; 0.4% of 270,000 active; AID 2326; calls by dose curve; note: potency is the fitted concentration of half-maximal effect; actives are rising curves; nearly all actives have a fitted effect of over 50% in size
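Compounds were scored for reversing the slow growth caused by influenza A NS1 in S. cerevisiae, measured by optical density at 600 nm. Assay medium contained 2% galactose at pH 6.0; NS1-free yeast of the same strain were the positive control.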
Pf growth 48h: P. falciparum growth inhibition at 48 hours (one generation). P. falciparum luciferase growth in erythrocytes, 48 h. Potency, µM (top dose mostly 28.7 µM), for inactives: at the highest dose activity change, negative = inhibition, actives largely listed as inhibitors. 5.9% of 310,000 active. AID 504832; note: potency is the fitted concentration of half-maximal effect; % is set by controls: 0 for no effect and ±100 for the full control effect
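Compounds are pin-transferred into medium, infected erythrocytes (2% hematocrit, 0.1% parasitemia final) are added, and plates sit one parasite generation at 37 C in 5% CO2. Detection reagent is then added and luminescence measured.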
Active calls of the source: *; ? = inconclusive; . = no result shown; + = active, no number; [ ] = remark or other dose. Unless noted, calls come from the whole dose curve; as a rule, active = well fitted curve in the direction sought with a large enough effect; inconclusive = small, poorly fitted or top-dose-only effect, or another doubt; inactive = no such curve, though single readings can be large; an effect the other way counts as inactive or inconclusive.

SMILES	Cycloheximide cs	Pf growth 96h	Shiga toxin inh	Sm TGR inh	NS1 inh	Pf growth 48h
O=[N+]([O-])c1cccc(S(=O)(=O)N2CCN(c3ccccn3)CC2)c1	-1.0	10.4µM*	-2.7	28.1%	6.1%	18.6%
CCCCCn1c(=O)[nH]c2cc(C(=O)NCc3ccc(F)cc3)ccc2c1=O	.	.	.	-2.1%	.	.
CCOC(=O)C1(CCOC)CCN(Cc2ccccc2-c2ccco2)CC1	0.5	?	-3.8	35.5µM*	2.7%	?
Cc1noc(NS(=O)(=O)c2ccc(N/C=C/C(=O)c3ccc4c(c3)OCO4)cc2)c1C	59.1*	?	120.2*	-31.8%	-39.5%	48.3%
COc1ccccc1OCCn1nnc2ccccc21	34.1*	4.6%	103.5*	-1.0%	-1.7%	36.9%
Cc1ccc(-c2cn(-c3ccccc3)c(SCC(=O)NC3CCS(=O)(=O)C3)n2)cc1C (stereo unspecified)	52.7*	107.6%	+	1.1%	-3.3%	96.5%
O=C(COc1ccc(/C=N/NC(=O)c2ccccc2O)cc1)Nc1ccc([N+](=O)[O-])cc1	-1.5	11.7µM*	-12.3	-17.8%	8.0%	-6.8%
O=C(NCc1ccc(Cl)cc1)C1CCN(S(=O)(=O)c2ccc3c(c2)CCCN3C(=O)C2CCC2)CC1	.	.	.	0.4%	.	.
Cc1c(C(=O)O)nn(-c2cccc(C(F)(F)F)c2)c(=O)c1C#N	-2.7	?	-11.5	4.3%	-7.7%	9.1%
COc1cc(/C=N/NC(=O)CN2CCCCC2)ccc1OCc1ccc(Br)cc1	12.4*	-3.5%	-1.8	-3.1%	9.0%	2.7%
CCCOC(=O)/C(C)=N\NC(=O)c1ccco1	64.0*	-36.4%	154.4*	4.1%	-8.6%	.
NC(=O)c1ccsc1NC(=O)COc1ccccc1	42.0*	.	85.8*	9.0%	-58.5%	268.3%
O=C(OCc1cncs1)c1cccs1	5.2	3.6%	19.3	1.3%	-1.8%	1.8%
c1cncc(-c2csc(NCc3ccco3)n2)c1	32.3*	?	38.4*	1.9%	-47.2%	.
CN(C)c1ccc(C=Nc2cnn(C)c2C(N)=O)cc1	39.2*	?	90.1*	8.0%	-75.4%	39.8%
O=C(CCCn1nnnc1CN1CCOCC1)N1CCC(c2ccccc2Cl)C1 (stereo unspecified)	-1.6	4.9%	2.6	?	-2.1%	?
O=C(Nc1cccnc1)c1ccc2c(c1)C(=O)N(Cc1cccnc1)C2=O	-2.7	9.28µM*	-5.8	-16.4%	-5.8%	2.9%
CCN(CC)CCOC(=O)c1ccc(Cl)cc1	8.4	?	2.4	2.7%	-10.0%	.
Cc1ccc(OCc2ccc(C(=O)Nc3nccs3)o2)cc1C	24.9*	0.5%	46.9	1.6%	15.7%	-12.3%
CCCCc1ccc(-n2nc3cc(C)c(NC(=O)Cc4ccccc4)cc3n2)cc1	.	.	.	-17.3%	.	.
CCOC(=O)c1cc2c(=O)n3ccccc3nc2n(CC2CCCO2)c1=NC(=O)c1ccc(OCC)cc1 (stereo unspecified)	.	.	.	-14.5%	.	.
Cc1cccc(/C=C2\Sc3ccc(C(=O)N4CCCCC4)cc3N(C)C2=O)c1	-4.3	12.1%	20.0	-0.5%	-55.8%	?
CCCSc1ncc(Cl)c(C(=O)Nc2sc3c(c2C(=O)OC)CCCC3)n1	.	.	.	3.6%	.	.
CCC(C)NC(=O)c1cc2cc3ccc(OC)cc3nc2o1 (stereo unspecified)	29.9*	8.5%	38.7*	-15.1%	5.2%	?
COc1ccc(CCC(=O)NCCS(=O)(=O)N2CCN(c3ccc(F)cc3)CC2)cc1	.	?	.	4.3%	.	-7.8%
SMILES	Cycloheximide cs	Pf growth 96h	Shiga toxin inh	Sm TGR inh	NS1 inh	Pf growth 48h
CCc1ccc(-c2cc(-c3n[nH]c(=S)n3CC)c3ccccc3n2)cc1	31.6*	2.94µM*	40.5*	-2.2%	20.8%	?
COc1ccc(-c2cc3nc(C)cc(-c4ccc(OC)cc4)n3n2)cc1	4.2	?	.	0.3%	14.9%	?
CC(C)CCNC(=O)c1cnn2c(C(F)(F)F)cc(-c3ccco3)nc12	-2.4	9.28µM*	-21.8	20µM*	1.7%	?
COc1ccc(N2CCN(C(=O)CCCSc3nc4ccccc4[nH]3)CC2)cc1	-0.8	9.28µM*	-19.2	0.4%	-4.8%	.
O=C(OCc1ccc(Cl)c(Cl)c1)c1cccnc1Cl	23.2*	9.5%	25.5	3.3%	-39.8%	-3.1%
COc1ccc(N(CC(=O)NC(C)(C)C)C(=O)CCC(=O)Nc2nccs2)c(OC)c1	-1.6	-16.6%	-4.5	11.2%	25.8%	-7.9%
Cc1cccc(OCC(=O)Nc2nnc(S(=O)(=O)N3CCC(C)CC3)s2)c1	-2.6	?	-3.4	-1.9%	-0.3%	42.5%
O=C(NC1CC1)C1CCN(c2nc3ccccc3s2)CC1	22.8*	-1.5%	63.2*	0.4%	-3.4%	-25.0%
COc1ccc(NCc2nnc(SCC(=O)Nc3ccccc3)n2C)cc1	7.2	?	2.8	-0.7%	.	-10.7%
CC(C)(C)c1ccc(OCCn2cc(C(=O)c3ccco3)c3ccccc32)cc1	.	.	.	16.3%	.	.
S=C(c1ccc(-c2ccc(Cl)cc2Cl)o1)N1CCCCC1	41.9*	198.9%	77.7*	-14.6%	-10.0%	109.9%
NNC(=O)c1nnn(-c2nonc2N)c1-c1cccs1	-2.0	43.8%	-4.4	6.5%	7.3%	13.1%
CC(=O)Nc1c(C(=O)N2CCN(c3ccccn3)CC2)cnn1-c1ccc(C)cc1	-2.2	-18.3%	-0.3	2.8%	6.2%	-1.5%
Cc1ccccc1CNC(=O)C(C)N(c1ccccc1)S(C)(=O)=O (stereo unspecified)	.	.	.	9.1%	.	.
COC(=O)c1cc(C(=O)Nc2cc(C)ccn2)cc([N+](=O)[O-])c1	12.6	4.0%	34.9*	-19.2%	-1.3%	-8.9%
c1ccc(CNc2nc(-c3cccs3)nc3ccccc23)nc1	-0.3	-18.8%	-3.8	1.9%	.	2.0%
C#CCOCCOCCOCCNc1nc(N2CCN(C(=O)Cn3cc(CCCCN)nn3)CC2)nc(N2CCN(C(=O)[C@H](C(C)C)n3cc(CCO)nn3)CC2)n1	-4.6	0.2%	-13.6	-2.3%	-19.5%	12.2%
O=C(N/N=C/c1c(O)n(Cc2ccccc2)c(=O)[nH]c1=O)c1ccccc1O	16.1*	?	6.1	25.1µM*	?	12.1%
CCNC(=S)N/N=C/c1ccco1	-2.0	?	-15.8	?	6.0%	.
O=c1cc(O)c2sc3nc4c(c(C(F)(F)F)c3c2[nH]1)CCCCC4	-1.6	3.2%	-1.7	5.2%	12.7%	2.08µM*
CN(C)c1ccc(CNC(=O)c2ccc(NC(=O)N3CCCCc4ccccc43)cc2)cc1	.	.	.	-3.1%	.	.
Cc1nc2sccn2c(=O)c1S(=O)(=O)Nc1ccc(N2CCN(S(C)(=O)=O)CC2)cc1	-8.8	?	-16.4	-0.9%	?	-20.9%

Source: PubChem
